# Test results as given in PubChem BioAssay AID2685 (National Center for Advancing Translational Sciences (NCATS), 2010).
# Hit rate of the full screen: of about 320,000 compounds, about 2,100 (0.66%) were called active. Inconclusive results (about 53%) are left out. Calls follow the shape of the dose curve; as a rule, active = well fitted inhibition curve with a large enough effect in the signal ratio, with a control signal flat (not every such curve was filed as active); inconclusive = small, poorly fitted or top-dose-only effect, or effect the other way, or a change in a side signal; inactive = flat fitted curve, though single readings scatter; the % refers to the signal ratio. This excerpt belongs to a sample that is enriched for actives.
# Assay: qHTS Assay for Lipid Storage Modulators in Drosophila S3 Cells;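 as to cell number change: cells counted by Cell Tracker Red CMTPX staining in the red channel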; as to lipid storage change, negative = inhibition: % is scaled to controls: 0 for no effect and ±100 for the full control effect
# Conditions: BODIPY lipid droplet fluorescence, 18-24 h, cells fed with added oleic acid; cell number change: measured here: cell count max response; series mostly up to 46.1 µM; lipid storage change, negative = inhibition: at the top concentration
# Method in brief: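 Laser-scanning cytometry quantifies lipid droplet accumulation (500–530 nm total intensity; droplet/cell object ratio) in oleic acid-fed (400 uM added) Drosophila S3 cells treated with a concentration series. 20 uM Triacsin C defined 100% inhibition.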
# Potency is read from the fitted curve at half-maximal effect.
Compound,"lipid storage change, negative = inhibition",cell number change [%],outcome,Potency
N#Cc1ccc(Cl)cc1NC(=O)CNCc1cccs1,18.5% (inactive),4.81,,
CC(OC(=O)c1nsc(Cl)c1Cl)C(=O)NCc1cccs1 (stereo unspecified),,2.66,,32.6 µM (active)
O=C(NC1CCOC1)c1ccc(OC2CCN(CCc3ccccc3)CC2)cc1 (stereo unspecified),-5.98% (inactive),-24,,
CC1NC2(C(=O)N(Cc3ccccc3)c3ccccc32)C2C(=O)N(c3ccccc3)C(=O)C12 (stereo unspecified),,,inactive,
O=[N+]([O-])c1ccc(S(=O)(=O)NCCc2ccncc2)cc1,11.3% (inactive),17.1,,
O=C(NP(=O)(N1CCCC1)N1CCCC1)C1=C(N2CCOCC2)/C(=C/c2cccc([N+](=O)[O-])c2)CC1,,,inactive,
COc1ccc(-c2cc3cc(C(=O)O)ccn3c2C(=O)c2ccccc2)cc1,-4.15% (inactive),2.31,,
CN(CCNC(=O)C1CCN(S(=O)(=O)c2cnc[nH]2)CC1)Cc1ccccc1,,11.4,inactive,
C=C(C)Cn1c(-c2ccncc2)n[nH]c1=S,,-24.7,inactive,
COc1ccc(C(=O)NCCc2cnc[nH]2)cc1OC,19.2% (inactive),-11.3,,
CCCC(C(=O)NCCC(C)C)N(Cc1ccccc1)C(=O)c1snc(C(N)=O)c1N (stereo unspecified),,-3.86,,3.66 µM (active)
COc1cccc(C2/C(=C(/O)c3ccc(F)cc3)C(=O)C(=O)N2CCN(C)C)c1 (stereo unspecified),0.584% (inactive),5.93,,
O=C(CN1CCN(S(=O)(=O)c2ccccc2)CC1)Nc1ccnn1C1CCCC1,-14.9% (inactive),-2.45,,
NC(=O)CN1C(=O)C(O)(CC(=O)/C=C\c2ccc3c(c2)OCO3)c2ccccc21 (stereo unspecified),3.04% (inactive),-3.53,,
Nc1nonc1-n1nnc(C(=O)N/N=C/c2ccc(OCc3ccccc3)cc2)c1CN1CCCCC1,,,inactive,
O=C(COC(=O)c1ccc(S(=O)(=O)NCc2ccco2)cc1)NC1CCCCC1,6.47% (inactive),0.997,,
CCN(CC)C(=O)Oc1ccc(Cl)c2cccnc12,4.69% (inactive),-13.1,,
C/C=C\C=C\C(=O)Nc1cccc(C2=NOC3(C2)C[C@H](C(N)=O)N(C(=O)c2ccccc2C(=O)c2ccccc2)C3)c1 (stereo partly specified),8.24% (inactive),1.47,,
O=C(N/C(=C/c1ccccc1)C(=O)N1CCCCCC1)c1ccccc1,,10.3,inactive,
CCC(Sc1nc2ccc(C)cc2[nH]1)C(=O)O (stereo unspecified),,14.5,,14.6 µM (active)
N#Cc1ccccc1S(=O)(=O)N1CCN(C(=O)C2CCC2)CC1,,17.3,inactive,
Cc1cc(C)c(OCCCCN(C)Cc2ccccc2)c(C)c1,,-22,,7.31 µM (active)
O=S(=O)(c1ccccc1)N1N=C(c2ccc(Br)cc2)CC1c1ccco1 (stereo unspecified),,13.4,,16.4 µM (active)

Compound,"lipid storage change, negative = inhibition",cell number change [%],outcome,Potency
N#Cc1c(-c2ccc3c(c2)OCO3)cc[nH]c1=O,14.1% (inactive),17.2,,
CCN(CC)S(=O)(=O)c1ccc2oc(C(=O)NCC3COc4ccccc4O3)c(C)c2c1 (stereo unspecified),,-14.2,,0.461 µM (active)
O=C(Nc1cccc2ccccc12)N1CCN(c2ncccn2)CC1,9.88% (inactive),15,,
Cc1cccc(NC(=O)CCS(=O)(=O)c2ccccc2)n1,8.98% (inactive),3.85,,
CCc1cc(=O)oc2cc(OCC(=O)NCCCN3CCCC3=O)c(Cl)cc12,,11.6,,16.4 µM (active)
CN1/C(=C\C=Nc2ccc3ccccc3c2)C(C)(C)c2ccccc21,-22.9% (inactive),6.9,,
COC(=O)[C@@H]1C2CCC(C(=O)Nc3ccccc3)(CC2)[C@@H]1C(=O)OC,,,inactive,
CCOC(=O)Cn1nc(C)c(NC(=O)CCc2ccccc2)c1C,-3.97% (inactive),12.6,,
O=C(O)c1ccccc1C(=O)NCCCn1ccnc1,6.83% (inactive),7.04,,
CCC(=O)Nc1ccc(/C=C(\C(C)=O)C(=O)c2ccccc2)cc1,-21.8% (inactive),-16.8,,
CCCCC/C=C\C/C=C\C/C=C\C/C=C\CCCC(=O)O,-8.8% (inactive),-29.6,,
O=C(O)CCCN1C(=O)/C(=C/c2ccncc2)SC1=S,-1.54% (inactive),-13,,
COC(=O)c1ccc2c(=O)n(CCCCCC(=O)O)c(=S)[nH]c2c1,5.22% (inactive),9.06,,
COc1ccc(NC(=O)Nc2nnc(Cc3ccc(F)cc3)s2)cc1,2.57% (inactive),-7.21,,
O=C1OC(C(=O)Nc2nccs2)Cc2ccccc21 (stereo unspecified),,,inactive,
O=C(O)c1cc(-c2cccnc2)nc2ccc(Br)cc12,0.173% (inactive),9.56,,
O=C1CCCC(=O)N1c1ccc(N2CCN(c3ccc([N+](=O)[O-])cc3)CC2)c([N+](=O)[O-])c1,,-26.2,,20.6 µM (active)
Cc1cc(=S)cc(C)n1CCCO,0.297% (inactive),-15.3,,
COC(=O)c1c(NC(=O)c2ccccc2OC)sc(C(=O)N2CCOCC2)c1C,,4.76,inactive,
CCOC(=O)C1CCN(c2nc(-c3ccc(C)cc3)nc3ccccc23)CC1,10.1% (inactive),-12.1,,
O=C(N/N=C/c1ccco1)c1cc(-c2cccc3ccccc23)n[nH]1,-1.16% (inactive),-16.1,,
Oc1nc(Nc2ccc(F)cc2)sc1/C=C1\C=Nc2ccccc21,-6.38% (inactive),-4.17,,
COc1ccccc1N(CC(=O)NCC1CCCO1)C(=O)CNS(=O)(=O)c1ccccc1 (stereo unspecified),6.59% (inactive),,,
